Assay [1] can be described thus: ATG_TAL_CIS: Attagene CIS-FACTORIAL HepG2 Assay for human TAL Basal Promoter (AID 2282966; active means hit-call score of the fitted dose curve at least 0.9, where 1 is the maximum; inactive means score below 0.9;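 further: background control endpoint measuring basal TAL promoter reporter mRNA not a specific factor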). The following applies: HepG2 Attagene cis-factorial TAL promoter reporter; actives raise or lower the signal. Summed up:
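Transiently transfected HepG2 (cis-regulated reporter units), 24 h treatment, mRNA read by fluorescent CE after RT-PCR; bidirectional fit, DMSO baseline.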

Assay [2] is described as follows: ATG_VDRE_CIS: Attagene CIS-FACTORIAL HepG2 Assay for human Vitamin D Receptor Element (VDRE) (AID 2282968; active means hit-call score of the fitted dose curve at least 0.9, where 1 is the maximum; inactive means score below 0.9). Particulars: HepG2 VDRE cis-reporter transcription, actives raise or lower the signal. The method in brief:
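Compounds were applied for 24 h to HepG2 cells transfected with promoter-regulated reporter units. Total RNA was reverse-transcribed, and reporter amplicons were fluorescently labelled and sized by capillary electrophoresis.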

The target in assay [3] is Nuclear receptor subfamily 1 group I member 3 (Homo sapiens) (UniProt Q14994). Put plainly: ATG_CAR_TRANS: Attagene TRANS-FACTORIAL HepG2 Assay for human Constitutive Androstane Receptor (CAR) (AID 2282969).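 Further: activators raise reporter mRNA above DMSO so AC50 marks induction.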 The following applies: HepG2 Attagene TRANS-FACTORIAL CAR reporter. The method in brief:
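Transiently transfected HepG2, multiplex TRANS reporters (CAR-Gal4 chimera driving GAL4-UAS reporter). 24 h dosing. Readout: reporter transcript by RT-PCR + capillary electrophoresis, fluorescence intensity; positive direction vs DMSO.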

Assay [4] concerns the target X-box-binding protein 1 (Homo sapiens) (UniProt P17861). Briefly: ATG_Xbp1_CIS: Attagene CIS-FACTORIAL HepG2 Assay for human X-box Binding Protein 1 (XBP1) (AID 2282972; active means hit-call score of the fitted dose curve at least 0.9, where 1 is the maximum; inactive means score below 0.9). The following applies: HepG2 XBP1 cis-element reporter, Attagene multiplex; actives raise or lower the signal. Summed up: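 Human hepatoma HepG2, cis-element reporter system, 24 h treatment; mRNA quantified by RT-PCR/CE fluorescence; fit relative to DMSO.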

Assay [5] has as its target Oxysterols receptor LXR-alpha (Homo sapiens) (UniProt Q13133). Put plainly: ATG_LXRa_TRANS: Attagene TRANS-FACTORIAL HepG2 Assay for human Liver X Receptor alpha (LXRa) (AID 2282980). The following applies: HepG2 Attagene TRANS reporter, LXRa transactivation. Summed up:
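HepG2 cells were transiently transfected with multiplexed reporter units driven by chimeric LXRa–GAL4 fusion proteins, then dosed for 24 h. Reporter mRNA was quantified by RT-PCR, fluorescent labelling and capillary electrophoresis; gain of signal fitted against DMSO baseline.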

The target in assay [6] is Oxysterols receptor LXR-beta (Homo sapiens) (UniProt P55055). Briefly: ATG_LXRb_TRANS: Attagene TRANS-FACTORIAL HepG2 Assay for human Liver X Receptor beta (LXRb) (AID 2282981). Particulars: HepG2 Attagene TRANS GAL4-LXRb reporter, mRNA. The method in brief:
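Multiplexed reporter assay, HepG2, 24 h dosing. Fluorescence of labelled RT-PCR products after capillary electrophoresis gives transcript level; positive fitting direction relative to DMSO.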

The nature of assay [7]: ATG_M_06_TRANS: Attagene TRANS-FACTORIAL HepG2 Assay for M06 Transcription Factor (Internal Marker) (AID 2282983). Particulars: HepG2 Attagene TRANS M06 internal marker reporter. Summed up:
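In this multiplexed HepG2 system, compounds are incubated 24 h with cells carrying GAL4-UAS reporter units. Reporter RNA is amplified and resolved by capillary electrophoresis, and induction is scored against DMSO.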

Assay [8] is described as follows: ATG_M_32_TRANS: Attagene TRANS-FACTORIAL HepG2 Assay for M32 Transcription Factor (Internal Marker) (AID 2282984).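 Further: transcript level of a background control reporter unit measured by RT-PCR and capillary electrophoresis.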 Particulars: HepG2 Attagene TRANS M32 internal marker reporter. Summed up: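 Internal-marker readout from a multiplexed transcription reporter panel. HepG2 cells were transfected with GAL4-UAS reporter units, treated 24 hours, and reporter transcript levels determined by fluorescence after RT-PCR and capillary separation.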

Assay [9] addresses Transcriptional activator Myb (Homo sapiens) (UniProt P10242). Put plainly: ATG_Myb_CIS: Attagene CIS-FACTORIAL HepG2 Assay for human Myeloblastosis (Myb) Proto-Oncogene Transcription Factor (AID 2282986; active means hit-call score of the fitted dose curve at least 0.9, where 1 is the maximum; inactive means score below 0.9). Particulars: HepG2 Attagene CIS-FACTORIAL Myb reporter transcription; actives raise or lower the signal. Summed up:
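Using HepG2 liver cells bearing transiently transfected cis-promoter reporter constructs, the assay measures induction or loss of reporter mRNA after 24 hours of dosing. Detection used fluorescently labeled RT-PCR products separated by capillary electrophoresis.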

Assay [10] in a line: ATG_GAL4_TRANS: Attagene TRANS-FACTORIAL HepG2 Assay for GAL4 (Internal Marker) (AID 2282976). Particulars: HepG2 Attagene TRANS GAL4 internal marker reporter. The method in brief:
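HepG2 cells transiently transfected with multiplexed GAL4-UAS reporter constructs were dosed for 24 h. Reporter mRNA was measured by RT-PCR, 6-FAM primer extension, HpaI digestion and capillary electrophoresis, and gain of signal was fitted relative to DMSO.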

The target of assay [11] is Nuclear respiratory factor 1 (Homo sapiens) (UniProt Q16656). Put plainly: ATG_NRF1_CIS: Attagene CIS-FACTORIAL HepG2 Assay for human Nuclear Respiratory Factor 1 (NRF1) Orphan Gene (AID 2282987; active means hit-call score of the fitted dose curve at least 0.9, where 1 is the maximum; inactive means score below 0.9). The following applies: HepG2 NRF1 cis-element reporter, Attagene multiplex; actives raise or lower the signal. The method in brief: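 Reporter mRNA induction or loss in HepG2 cells after 24 h dosing; cis-regulated reporter constructs report endogenous transcription-factor activity. Quantified by RT-PCR/capillary electrophoresis fluorescence, DMSO-referenced.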

Assay [12] is described as follows: ATG_M_19_TRANS: Attagene TRANS-FACTORIAL HepG2 Assay for M19 Transcription Factor (Internal Marker) (AID 2282974). Particulars: HepG2 Attagene TRANS-FACTORIAL M19 internal marker reporter. Summed up:
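Multiplexed TRANS format: HepG2 liver cells bearing transient GAL4-UAS reporter units, chemical treatment 24 h, reporter transcripts quantified by RT-PCR plus capillary electrophoresis. DMSO defines baseline.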

In assay [13] the target is Glucocorticoid receptor (Homo sapiens) (UniProt P04150). Put plainly: ATG_GR_TRANS: Attagene TRANS-FACTORIAL HepG2 Assay for human Glucocorticoid Receptor (GR) (AID 2282978).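 Further: activators score as hits since higher reporter transcript over DMSO is fitted.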 Particulars: HepG2 Attagene TRANS GR reporter, mRNA transcription. Summed up:
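Transiently transfected HepG2 cells express chimeric NR-GAL4 proteins acting on GAL4-UAS reporter units. Compounds are applied for 24 h. mRNA induction over DMSO is measured by capillary electrophoresis.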

The target of assay [14] is Hepatocyte nuclear factor 4-alpha (Homo sapiens) (UniProt P41235). Briefly: ATG_HNF4a_TRANS: Attagene TRANS-FACTORIAL HepG2 Assay for human Hepatocyte Nuclear Factor 4 alpha (HNF4a) (AID 2282982). Particulars: HepG2 HNF4a transactivation reporter, mRNA readout. The method in brief:
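Endpoint reflects transcriptional activation of a GAL4-UAS reporter by an HNF4a-GAL4 chimera in transfected HepG2 cells, 24 h post-dosing. Fluorescence from RT-PCR products separated by capillary electrophoresis; DMSO baseline.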

For assay [15], the target named is Nuclear receptor subfamily 4 group A member 2 (Homo sapiens) (UniProt P43354). Briefly: ATG_NURR1_TRANS: Attagene TRANS-FACTORIAL HepG2 Assay for human Nuclear Receptor Related Protein 1 (NURR1) (AID 2282985). The following applies: HepG2 Attagene TRANS reporter, mRNA readout. The method in brief: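 Endpoint: reporter mRNA increase relative to DMSO. HepG2 cells transfected with reporter units, treated 24 h; RNA processed by RT-PCR, labelling, HpaI digestion and capillary electrophoresis.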

Assay [16] concerns the target Estrogen receptor (Homo sapiens) (UniProt P03372). Put plainly: ATG_ERa_TRANS: Attagene TRANS-FACTORIAL HepG2 Assay for human Estrogen Receptor alpha (ERa) (AID 2282970). The following applies: HepG2 Attagene TRANS ERa GAL4 reporter, mRNA. The method in brief: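 One of 30 multiplexed endpoints from a HepG2 TRANS system, this one reports ERa-Gal4-driven reporter mRNA. Transcripts were quantified 24 hours post-dosing by fluorescent RT-PCR and capillary electrophoresis, with activity scored as induction over DMSO.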

Assay [17] addresses Bile acid receptor (Homo sapiens) (UniProt Q96RI1). Briefly: ATG_FXR_TRANS: Attagene TRANS-FACTORIAL HepG2 Assay for Farnesoid X Receptor (FXR) (AID 2282979).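 Further: hits raise reporter mRNA above DMSO so AC50 marks FXR activation.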 The following applies: HepG2 Attagene TRANS FXR-GAL4 reporter transcription. The method in brief:
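HepG2 cells transiently transfected with reporter constructs in which a chimeric FXR-GAL4 protein drives a GAL4-UAS reporter; 24 h compound exposure. Reporter mRNA measured by RT-PCR, FAM labelling, HpaI digestion and capillary electrophoresis; gain-of-signal versus DMSO.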

Inconclusive results are not listed. Calls of active or inactive are those of the source. How the source made its calls, unless noted: active means hit-call score of the fitted dose curve at least 0.9, where 1 is the maximum; inconclusive means response in the unintended direction; inactive means score below 0.9.

Here are results for seven molecules from PubChem BioAssay (EPA / NIEHS).

Nuclear receptor subfamily 1 group I member 3 (Homo sapiens), sequence (Q14994 whole entry, looked up, the tested form may be a part): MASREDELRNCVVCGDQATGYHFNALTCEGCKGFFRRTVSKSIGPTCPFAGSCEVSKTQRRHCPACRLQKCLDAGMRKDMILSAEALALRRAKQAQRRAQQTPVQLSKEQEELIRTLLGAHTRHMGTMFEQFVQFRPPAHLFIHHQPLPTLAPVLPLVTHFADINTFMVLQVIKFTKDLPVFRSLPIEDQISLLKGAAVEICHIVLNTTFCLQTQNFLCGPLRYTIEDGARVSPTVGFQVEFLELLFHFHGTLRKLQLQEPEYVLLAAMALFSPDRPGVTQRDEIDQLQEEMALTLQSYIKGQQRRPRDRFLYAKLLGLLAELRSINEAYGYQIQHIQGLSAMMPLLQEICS
Nuclear respiratory factor 1 (Homo sapiens), sequence (Q16656 whole entry, looked up): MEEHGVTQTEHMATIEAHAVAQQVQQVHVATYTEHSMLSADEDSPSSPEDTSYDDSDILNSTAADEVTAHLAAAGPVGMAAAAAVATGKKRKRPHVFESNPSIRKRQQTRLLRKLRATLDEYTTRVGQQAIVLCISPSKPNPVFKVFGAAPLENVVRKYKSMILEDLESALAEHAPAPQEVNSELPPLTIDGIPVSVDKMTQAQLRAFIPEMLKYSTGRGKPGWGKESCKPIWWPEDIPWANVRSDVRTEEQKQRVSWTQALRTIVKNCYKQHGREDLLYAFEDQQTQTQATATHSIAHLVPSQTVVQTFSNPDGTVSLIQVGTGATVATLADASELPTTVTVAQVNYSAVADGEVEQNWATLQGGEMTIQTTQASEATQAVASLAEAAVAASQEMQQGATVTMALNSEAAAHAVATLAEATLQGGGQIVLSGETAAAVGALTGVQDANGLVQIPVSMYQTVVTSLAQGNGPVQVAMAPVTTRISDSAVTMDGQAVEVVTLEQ
Nuclear receptor subfamily 4 group A member 2 (Homo sapiens), sequence (P43354 whole entry, looked up): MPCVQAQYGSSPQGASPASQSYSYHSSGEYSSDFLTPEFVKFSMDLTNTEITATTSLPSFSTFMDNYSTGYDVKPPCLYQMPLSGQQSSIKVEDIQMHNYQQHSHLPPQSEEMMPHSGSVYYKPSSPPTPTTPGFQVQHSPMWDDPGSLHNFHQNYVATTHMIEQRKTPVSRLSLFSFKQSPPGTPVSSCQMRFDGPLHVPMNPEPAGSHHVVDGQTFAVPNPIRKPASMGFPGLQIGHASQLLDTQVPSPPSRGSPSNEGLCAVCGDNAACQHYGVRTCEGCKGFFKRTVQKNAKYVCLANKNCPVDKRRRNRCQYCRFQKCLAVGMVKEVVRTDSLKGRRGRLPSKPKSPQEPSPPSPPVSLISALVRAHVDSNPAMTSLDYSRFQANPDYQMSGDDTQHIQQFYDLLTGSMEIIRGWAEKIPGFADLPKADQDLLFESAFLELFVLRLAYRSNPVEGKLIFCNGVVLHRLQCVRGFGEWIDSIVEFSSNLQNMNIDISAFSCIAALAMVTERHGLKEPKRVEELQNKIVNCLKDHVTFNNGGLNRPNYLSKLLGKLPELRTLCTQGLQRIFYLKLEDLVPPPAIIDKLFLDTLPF
Transcriptional activator Myb (Homo sapiens), sequence (P10242 whole entry, looked up): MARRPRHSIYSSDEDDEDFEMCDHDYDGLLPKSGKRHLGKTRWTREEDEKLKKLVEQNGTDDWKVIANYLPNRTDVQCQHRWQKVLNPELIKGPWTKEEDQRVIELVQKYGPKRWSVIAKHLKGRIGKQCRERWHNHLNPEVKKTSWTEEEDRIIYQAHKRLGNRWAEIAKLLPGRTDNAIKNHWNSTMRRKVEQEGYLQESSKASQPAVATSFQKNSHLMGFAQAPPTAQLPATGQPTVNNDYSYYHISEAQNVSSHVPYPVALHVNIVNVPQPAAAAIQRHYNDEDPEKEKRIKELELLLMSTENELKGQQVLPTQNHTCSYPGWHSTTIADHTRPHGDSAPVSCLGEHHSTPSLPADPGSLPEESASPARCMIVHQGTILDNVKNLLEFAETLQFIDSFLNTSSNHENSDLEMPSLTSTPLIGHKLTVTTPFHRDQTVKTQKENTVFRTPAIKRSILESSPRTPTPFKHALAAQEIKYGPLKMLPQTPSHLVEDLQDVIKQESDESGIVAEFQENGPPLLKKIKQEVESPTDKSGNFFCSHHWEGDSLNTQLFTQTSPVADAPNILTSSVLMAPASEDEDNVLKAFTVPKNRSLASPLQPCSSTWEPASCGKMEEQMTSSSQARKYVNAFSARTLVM
Oxysterols receptor LXR-beta (Homo sapiens), sequence (P55055 whole entry, looked up, the tested form may be a part): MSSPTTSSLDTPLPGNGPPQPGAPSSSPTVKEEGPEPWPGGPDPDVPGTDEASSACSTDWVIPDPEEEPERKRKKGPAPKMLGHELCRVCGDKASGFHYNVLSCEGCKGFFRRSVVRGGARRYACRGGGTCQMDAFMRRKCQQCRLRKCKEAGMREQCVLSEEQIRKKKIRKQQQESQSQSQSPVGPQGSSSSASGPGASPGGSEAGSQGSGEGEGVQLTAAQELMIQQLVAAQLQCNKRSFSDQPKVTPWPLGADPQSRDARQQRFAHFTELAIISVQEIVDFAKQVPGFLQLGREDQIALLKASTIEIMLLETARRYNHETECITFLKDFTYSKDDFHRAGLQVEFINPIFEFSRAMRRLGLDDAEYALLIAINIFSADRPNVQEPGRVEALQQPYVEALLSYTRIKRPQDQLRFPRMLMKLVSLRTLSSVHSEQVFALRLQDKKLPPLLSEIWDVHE
Hepatocyte nuclear factor 4-alpha (Homo sapiens), sequence (P41235 whole entry, looked up, the tested form may be a part): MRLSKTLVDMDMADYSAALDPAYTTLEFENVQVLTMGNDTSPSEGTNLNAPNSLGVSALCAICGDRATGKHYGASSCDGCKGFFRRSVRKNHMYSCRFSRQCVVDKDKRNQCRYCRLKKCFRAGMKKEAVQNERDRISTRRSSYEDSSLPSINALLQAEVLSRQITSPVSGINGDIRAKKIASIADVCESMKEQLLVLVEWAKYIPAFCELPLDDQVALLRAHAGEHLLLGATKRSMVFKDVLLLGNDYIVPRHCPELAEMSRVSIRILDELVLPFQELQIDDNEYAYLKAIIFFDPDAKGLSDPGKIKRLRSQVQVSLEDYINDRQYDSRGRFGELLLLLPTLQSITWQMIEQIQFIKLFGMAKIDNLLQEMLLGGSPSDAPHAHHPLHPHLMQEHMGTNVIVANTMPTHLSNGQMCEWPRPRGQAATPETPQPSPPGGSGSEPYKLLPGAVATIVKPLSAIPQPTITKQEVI
Oxysterols receptor LXR-alpha (Homo sapiens), sequence (Q13133 whole entry, looked up, the tested form may be a part): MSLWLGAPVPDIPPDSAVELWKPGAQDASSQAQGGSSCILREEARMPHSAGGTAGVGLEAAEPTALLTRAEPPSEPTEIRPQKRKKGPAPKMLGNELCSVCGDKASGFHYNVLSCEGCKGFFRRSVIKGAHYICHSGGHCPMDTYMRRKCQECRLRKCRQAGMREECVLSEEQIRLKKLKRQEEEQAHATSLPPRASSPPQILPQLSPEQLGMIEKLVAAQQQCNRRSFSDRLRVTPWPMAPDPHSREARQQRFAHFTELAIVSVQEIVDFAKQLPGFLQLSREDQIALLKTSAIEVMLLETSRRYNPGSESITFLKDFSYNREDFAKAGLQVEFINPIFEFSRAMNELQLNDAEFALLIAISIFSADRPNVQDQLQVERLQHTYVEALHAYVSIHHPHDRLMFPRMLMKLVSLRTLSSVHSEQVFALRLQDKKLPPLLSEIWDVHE
X-box-binding protein 1 (Homo sapiens), sequence (P17861 whole entry, looked up): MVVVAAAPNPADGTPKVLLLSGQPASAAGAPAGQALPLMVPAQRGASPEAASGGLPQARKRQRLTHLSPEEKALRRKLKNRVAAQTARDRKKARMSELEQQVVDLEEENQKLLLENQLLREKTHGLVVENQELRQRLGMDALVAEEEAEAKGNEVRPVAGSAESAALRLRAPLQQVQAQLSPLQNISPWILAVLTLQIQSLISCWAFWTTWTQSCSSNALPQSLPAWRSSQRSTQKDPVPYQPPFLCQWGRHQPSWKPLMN
Estrogen receptor (Homo sapiens), sequence (P03372 whole entry, looked up, the tested form may be a part): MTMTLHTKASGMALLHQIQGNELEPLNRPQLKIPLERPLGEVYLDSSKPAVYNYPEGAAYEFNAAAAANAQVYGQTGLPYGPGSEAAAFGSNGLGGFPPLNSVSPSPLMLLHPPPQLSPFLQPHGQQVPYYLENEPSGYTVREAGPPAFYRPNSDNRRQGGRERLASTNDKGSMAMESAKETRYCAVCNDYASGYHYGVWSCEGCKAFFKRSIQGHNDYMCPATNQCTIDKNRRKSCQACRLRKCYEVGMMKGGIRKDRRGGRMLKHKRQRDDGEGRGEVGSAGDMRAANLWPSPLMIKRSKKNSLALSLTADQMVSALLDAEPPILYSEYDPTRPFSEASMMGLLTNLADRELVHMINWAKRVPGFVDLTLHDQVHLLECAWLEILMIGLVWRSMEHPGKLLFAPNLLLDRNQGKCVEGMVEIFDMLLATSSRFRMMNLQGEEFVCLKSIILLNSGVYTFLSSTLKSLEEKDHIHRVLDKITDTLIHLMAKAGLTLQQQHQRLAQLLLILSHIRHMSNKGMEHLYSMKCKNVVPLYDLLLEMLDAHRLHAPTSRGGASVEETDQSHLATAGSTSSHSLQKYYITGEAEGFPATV
Bile acid receptor (Homo sapiens), sequence (Q96RI1 whole entry, looked up, the tested form may be a part): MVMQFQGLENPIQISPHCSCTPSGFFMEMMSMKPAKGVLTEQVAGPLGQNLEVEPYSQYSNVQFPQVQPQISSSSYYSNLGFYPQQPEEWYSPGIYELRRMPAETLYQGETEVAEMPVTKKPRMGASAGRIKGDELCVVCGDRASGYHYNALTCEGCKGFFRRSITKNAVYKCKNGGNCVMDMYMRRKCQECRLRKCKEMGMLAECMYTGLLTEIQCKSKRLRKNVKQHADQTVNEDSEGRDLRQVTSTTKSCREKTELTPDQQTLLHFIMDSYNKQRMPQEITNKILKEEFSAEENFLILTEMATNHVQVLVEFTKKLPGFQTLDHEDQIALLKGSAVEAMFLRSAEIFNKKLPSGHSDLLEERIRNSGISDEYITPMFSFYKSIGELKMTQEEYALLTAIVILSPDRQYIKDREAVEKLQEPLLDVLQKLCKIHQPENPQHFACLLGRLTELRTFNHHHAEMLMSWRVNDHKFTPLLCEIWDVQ

Regarding `CCOC(=O)c1ccccc1OC`, the molecule was classed as inactive in assay [1], in assay [2], in assay [3], in assay [4], in assay [5] and in assay [6]. The outcome in assay [7], in [8] and in assay [9] was inactive.
Regarding `NC(=O)NC1NC(=O)NC1=O` (centres undefined), the molecule was classed as inactive in assay [1], in assay [2], in assay [3], in [4], in assay [10] and in assay [5]. Moreover, the call in assay [6], in assay [7], in [8], in [9] and in assay [11] was inactive.
Turning to `O=C(O)c1ccc(C(=O)O)cc1`, the result in assay [1], in [2], in [4], in [12], in [13] and in assay [5] was inactive. In addition, the outcome in [14], in assay [7], in assay [8], in assay [15], in assay [9] and in assay [11] was inactive.
Turning to `Nc1ccc(S(=O)(=O)O)c(N)c1`, the call in assay [1], in assay [2], in [4], in assay [5], in assay [6] and in assay [7] was inactive. Moreover, the call in assay [15], in assay [9] and in assay [11] was inactive.
Turning to `Cc1c(Cl)c(=O)oc2cc(O)ccc12`, the molecule was classed as inactive in [1], in assay [3], in assay [4], in assay [12], in [13] and in assay [6]. The molecule was classed as inactive in [8], in assay [15], in assay [9] and in assay [11]. Moreover, the half-maximal activity concentration (AC50) is 149 µM (active) in assay [2] and 20.9 µM (active) in [5].
For `CC(=O)[C@H]1CC[C@H]2[C@@H]3CC=C4C[C@@H](O)CC[C@]4(C)[C@H]3CC[C@]12C`, the molecule was classed as inactive in assay [1], in [4], in [17], in [14], in assay [7] and in assay [8]. For the same molecule, the result in assay [15], in [9] and in [11] was inactive. Besides, the AC50 in assay [16] is 1.32 µM (active).
Consider `C[C@H]1C[C@H]2[C@@H]3CCC4=CC(=O)C=C[C@]4(C)[C@@]3(F)[C@@H](O)C[C@]2(C)[C@@]1(O)C(=O)COP(=O)(O)O`, for which the molecule was classed as inactive in [1], in assay [2], in assay [16], in assay [4], in assay [12] and in assay [5]. Further, the outcome in assay [6], in assay [14], in [8], in assay [9] and in [11] was inactive.

By AC50 is commonly meant the concentration at which the activity in the assay is half-maximal.
